The results in this text go back to PubChem BioAssay (NCATS).

The nature of experiment [1]: P-glycoprotein substrates identified in KB-3-1 adenocarcinoma cell line, qHTS therapeutic library screen (AID 1346986). Also: nearly all actives have a fitted effect of over 60% in size.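 Also: potency is for cytotoxicity meaning loss of cell viability.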 The procedure, abridged: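 Viability read by CellTiter-Glo after 72 h compound exposure in dose-response of KB-3-1 and KB-8-5-11 (P-gp-high) cells. Hits needed AC50 < 10 uM, >50% maximum response and curve class -1.1 to -2.4. Cherry-picks retested ± tariquidar, including pcDNA/MDR-19 HEK-293 pair.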

Experiment [2] in a line: P-glycoprotein substrates identified in KB-8-5-11 adenocarcinoma cell line, qHTS therapeutic library screen (AID 1346987). Also: nearly all actives have a fitted effect of over 65% in size. As to activity change, negative = cytotoxicity: series mostly up to about 44 µM. In a few lines:
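Luminescence from CellTiter-Glo, read 5 min after addition, quantified survival of KB-8-5-11 (P-gp-overexpressing) cells exposed to compounds for 72 h. AC50 was derived from concentration-response curves.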

SMILES strings stand for the structures. Results filed as inconclusive are left out. A number with no mark means an inactive call. Activity calls are given as the source filed them. Calls follow the shape of the dose curve; as a rule, active = well fitted curve in the direction sought with a large enough effect; inconclusive = small, poorly fitted or top-dose-only effect, or another doubt; inactive = no such curve, though single readings can be large; an effect the other way counts as inactive or inconclusive.
% is scaled to controls: 0 for no effect and ±100 for the full control effect; potency is read from the fitted curve at half-maximal effect.

In the case of `C#Cc1cccc(Nc2nc3cc(C(=O)O)ccc3c3cncnc23)c1`, the Potency in experiment [1] is 5.8 µM (active).
On the same count and under the same terms, with `O=C(Nc1ccccc1C(=O)Nc1ccc(CCO)cc1)c1ccc([N+](=O)[O-])cc1` the entry was “inactive”.
In the case of `C/C=C(/C=C(C)/C=C/C=C/C=C(\C)C(=O)C12OC1C(O)(CCO)NC2=O)C(=O)OC` (stereo not drawn), the Potency result in experiment [1] and in experiment [2] was “inactive” each time.
On to `C[C@@H]1O[C@@H](O[C@H]2CC[C@@]3(C)C(CC[C@]4(C)C3CC=C3[C@@H]5CC(C)(C)CC[C@]5(C(=O)O[C@@H]5O[C@H](CO)[C@@H](O)[C@H](O)[C@H]5O)CC[C@]34C)[C@]2(C)CO)[C@H](O)[C@H](O[C@@H]2O[C@H](CO)[C@@H](O)[C@H](O)[C@H]2O)[C@H]1O` (stereo partly drawn), for which the outcome in experiment [1] was “inactive [at 9.29 µM]”. Moreover, the activity change, negative = cytotoxicity in experiment [2] was 3.4% [at 9.29 µM].
For `O=C(/C=C/c1ccccc1O)O[C@@H]1O[C@H](CO)[C@@H](O)[C@H](O)[C@H]1O`, the Potency result in experiment [1] and in experiment [2] was “inactive” throughout.
As for `C=CC(=O)Nc1cccc(Nc2nc(Nc3ccc(NC4CN(CCF)C4)cc3OC)ncc2C(F)(F)F)c1`, in experiment [1], the Potency is 10.3 µM (active).
Take `C=CC(=O)N1CC(N2CCN(C(=O)CNc3cc(C4CC4)c(Cl)cc3O)CC2)C1`: the Potency result in experiment [1] and in experiment [2] was “inactive” in each case.
Turning to `CCOC(=O)CCNc1cc(N2CCc3ccccc3CC2)nc(-c2cccnc2)n1`, the Potency result in experiment [1] and in experiment [2] was “inactive” in each case.
For `COc1cc2ncnc(Oc3ccc(CC(=O)Nc4cnn(C(C)C)c4)cc3)c2cc1OC`, the Potency result in experiment [1] is “inactive”.
Take `COc1cccc(OCCCN)c1-c1cc(Nc2cnc(C#N)cn2)n[nH]1`: the figures for the Potency in experiment [1] and in experiment [2] were 0.146 µM (active) and 1.3 µM (active), respectively.
With `O=C(Cc1c(F)cccc1F)Nc1cc(OCc2ccc(Cl)cc2)ccn1`, the Potency result in experiment [1] and in experiment [2] was “inactive” each time.
